The list is not random: actives were taken first. Their share in the collection is about 1.8%.
NLRP3 yeast inh = blocks the NALP3 inflammasome reconstituted in yeast | Yeast reconstituted NLRP3/ASC/caspase-1, beta-gal luminescence, 24 h | inhibition, % at 10 µM | 330,000 tested, 0.39% active;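 active = inhibition of 50% or more; inactive = inhibition below 50%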;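 also: plate controls were induced DMSO wells for no effect and uninduced yeast grown without galactose for full effect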
Mot1-301 SUMO = blocks SUMOylation pathway, rescuing yeast Mot1-301 growth. S. cerevisiae Mot1-301 growth rescue, ATP luminescence, 38.5C; percent above DMSO median, 100 means doubled. growth rescue, % at 18.8 µM. 320,000 tested, 1% active. AID 2716;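 active = every valid replicate shows activation above 250% relative to neutral control wells; inactive = the rest, any valid replicate at or below 250%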;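 also: OY570 slx delta 5 strain wells were the positive control but not used for scaling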
PolyA inhibitor = blocks polyadenylation in yeast reporter cells. 300,000 tested, 0.02% active. activity score, % at 12 µM. S. cerevisiae SKY197-pL101 polyadenylation reporter, beta-gal luminescence; efflux-impaired pdr1/pdr3 knockout yeast; score 100 = 6 SD above DMSO. AID 1875;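 active = lowest replicate activity score at least 50, where 100 means six control SD above control mean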;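 also: yeast exposed to compound for 9 h at 30 °C; higher score means more reporter readthrough which indicates perturbed polyadenylation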
NALP1 inh = NALP1 inhibition; inhibition, % at 10 µM; 280,000 tested, 0.61% active; AID 2071; S. cerevisiae NALP1/ASC/caspase-1 growth, X-gal OD620, 72 h; in the data active = inhibition mostly above about 24%, no sharp cut-off; inactive = mostly below about 32%
* hit, by the source's call; / = not tested or not shown; + = active, no number.

SMILES | NLRP3 yeast inh | Mot1-301 SUMO | PolyA inhibitor | NALP1 inh
COc1cc(NC(=O)c2cccs2)cc(OC)c1 | 49 | 17 | -14 | 65*
CCNc1nc(NCC)nc(N(n2cnnc2)S(=O)(=O)c2ccc(C)cc2)n1 | 19 | 310* | 26 | -35
C/C(=N\O)C(=O)Nc1ccccc1 | 22 | -6 | 17 | -8
CC(=O)N1N=C(c2ccccc2)OC12CCCC2 | 10 | -2 | 9 | 7
O=C1N/C(=C\c2nc3ccccc3s2)c2ccccc21 | 18 | 354* | 1 | 16
Cc1ccc2nc(N(CCN(C)C)C(=O)/C=C/c3cccs3)sc2c1 | 37 | -10 | 7 | 56*
O=C(c1cc(NC(=O)C23CC4CC(CC(C4)C2)C3)cc(NC(=O)C23CC4CC(CC(C4)C2)C3)c1)N1CCCCC1 | 13 | -9 | 12 | -3
Clc1ccccc1-c1nn2c(COc3ccccc3)nnc2s1 | 21 | 17 | 0 | 40*
Cc1ccc(N2C(=O)c3ccc(C(=O)O)cc3C2=O)c(C)c1 | 4 | 313* | 10 | 22
CCc1cc(=O)oc2cc(O[C@@H]3O[C@H](CO)[C@@H](O)[C@H](O)[C@H]3O)c(Cl)cc12 | 9 | 17 | -4 | -4
COc1ccc(-n2cc(-c3ccc(OC)c(OC)c3)[nH]c2=S)cc1 | 2 | 545* | -4 | -14
Cc1nc2cc(O)ccc2n1C | 6 | 182 | -1 | -18
COc1cc(C(=O)NNC(=S)NC(=O)c2ccc(Cl)cc2)cc(OC)c1OC | 25 | -14 | -12 | -1
O=C(c1ccc(Cn2cnnn2)cc1)N1CCCC(Nc2ccc(F)c(F)c2)C1 (stereo unspecified) | 6 | 7 | -18 | -1
O=C1CCCC2=C1C(c1ccc(O)c(Br)c1)C1=C(CCCC1=O)N2c1ccccc1 | 13 | + | / | -9
CC1=NCCN1S(=O)(=O)c1c(C(C)C)cc(C(C)C)cc1C(C)C | 10 | -10 | -6 | 28*
CC1CCc2nc3ccccc3c(C(=O)OCC(=O)NC3CCS(=O)(=O)C3)c2C1 (stereo unspecified) | -1 | 11 | 3 | -9
CCC1(c2ccccc2)NC(=O)N(CC(=O)N(C)CC(=O)Nc2c(C)cccc2C)C1=O (stereo unspecified) | 12 | 31 | 1 | 7
O=C1CCCCC1C(Nc1ccc(Cl)cc1)c1ccccc1 (stereo unspecified) | -7 | 22 | -5 | 15
NC(=O)/C=C/C(=O)Nc1ccc(Cl)cc1 | 14 | 23 | -29 | 79*
CC(C)CCOc1ccc(Cl)cc1CN1CCOCC1 | 30 | 313* | -14 | 12
CN(C)c1cc(C(F)(F)F)nc(-c2ccccn2)n1 | -11 | -17 | 13 | 30
CC(C)CCn1c(CN2CCOCC2)nc2c1c(=O)n(C)c(=O)n2C | 16 | -3 | 6 | /
CCOC(=O)c1ccc(NC(=O)CCS(=O)(=O)Cc2ccccc2)cc1 | 3 | 221 | 2 | -2
Cc1ccc(-c2nn3c(C)nnc3s2)cc1NC(=O)CSc1ccc(Cl)cc1 | 8 | 11 | 88* | 17
SMILES | NLRP3 yeast inh | Mot1-301 SUMO | PolyA inhibitor | NALP1 inh
Cc1oc(-c2ccccc2F)nc1CS(=O)(=O)CC(=O)NCCN1CCCC1 | 3 | -8 | -7 | 29*
CCOc1cc(/C=C2\N=C(SC(C)C(N)=O)N(c3ccc(OC(F)F)cc3)C2=O)ccc1O (stereo unspecified) | 23 | 117 | 157* | -4
O=C(CCc1nnc(CCCCc2ccccc2)o1)N1CCCC(O)C1 (stereo unspecified) | -4 | 276* | -13 | -3
CCn1cc(C(=O)N2CCCC2)c(=O)c2cc(S(=O)(=O)N3CC(C)CC(C)C3)ccc21 (stereo unspecified) | 2 | 303* | 9 | 15
O=C(N/N=C/c1coc2ccccc2c1=O)c1ccccc1 | 1 | 2 | 15 | -9
COc1ccc(S(=O)(=O)NCCC(=O)OCC(=O)NC2CC2)cc1 | 6 | -9 | / | /
CC(NC(=O)COc1cccc(Br)c1)C(=O)O (stereo unspecified) | 5 | 997* | -15 | -16
CCCCCCCn1c(=N)n(CC(=O)c2ccco2)c2ccccc21 | 13 | 514* | -14 | 14
CN(c1ccccc1)S(=O)(=O)c1cccc(C(=O)OCC(=O)NCc2ccco2)c1 | -14 | 12 | -2 | 24*
Cc1c(CCC(=O)O)c(=O)oc2cc3occ(-c4ccc(Br)cc4)c3cc12 | 13 | 28 | -2 | 8
CSc1nnc(Cc2cc(=O)[nH]c(=O)[nH]2)n1-c1cccc(C)c1 | 21 | 352* | 3 | 37
Cc1cc(C)n(-c2ccc(F)cc2)c(=O)c1C(=O)O | -8 | 77 | 10 | 14
CCOC(=O)CNC(=O)N1CCC(CCC(=O)N(C)Cc2ccccc2)CC1 | 19 | -5 | 0 | 18
CCN(CC)c1ccc(N=Cc2ccccc2[N+](=O)[O-])cc1 | 35 | 10 | -24 | 33
OC(COc1ccc(F)cc1Cl)CN1CCC(Cc2ccccc2)CC1 (stereo unspecified) | 47 | 145 | -29 | 42*
COCCNc1nc(-c2ccc(OC)cc2)c(-c2ccc(OC)cc2)s1 | 23 | -13 | 0 | 35*
CNC(=O)C(=O)NCCCN1CCOCC1 | 13 | / | 8 | -13
O=C(Nc1ccccc1)Nc1nnc(-c2ccccc2)o1 | 14 | -5 | -6 | 25*
CCOc1cc(-c2nc(-c3ccncc3)no2)cc(OCC)c1OCC | -25 | 2 | -22 | 22*
COc1ccc(OC)c(NC(=O)C2COc3ccccc3O2)c1 (stereo unspecified) | 26 | -22 | -28 | -16
COc1ccc(C(=O)N/N=C(\C)Cn2cnc([N+](=O)[O-])n2)cc1 | 20 | -3 | 19 | 33
COCCCn1c(=N)c(C(=O)NC2CCCCC2)cc2c(=O)n3ccccc3nc21 | -2 | 6 | 4 | 3
Cc1ccc(-c2nnc(SCc3ccccc3F)o2)cc1 | 26 | 9 | -22 | 6
Cc1c(C(=O)Nc2ccccc2F)cnn1-c1ccccc1 | 47 | -1 | -30 | 16
CCOc1ccc(CCNC(=O)COC(=O)COc2ccc(C(=O)CC)cc2)cc1OCC | 9 | 5 | 8 | /
SMILES | NLRP3 yeast inh | Mot1-301 SUMO | PolyA inhibitor | NALP1 inh
c1ccc(CSc2nnc([C@@H]3CCCN3)o2)cc1 | 10 | 20 | 20 | 5
OC(COc1ccc(OCc2ccccc2)cc1)CN1CCOCC1 (stereo unspecified) | 22 | 9 | 0 | 39*
O=C(CCNS(=O)(=O)c1ccc(OC(F)(F)F)cc1)NCCc1c[nH]c2ccccc12 | 6 | 1 | / | /
O=C(O)C(C(=O)Oc1ccccc1)C(C(=O)O)C(=O)Oc1ccccc1 (stereo unspecified) | 10 | -4 | / | /
Cn1c(SCC(=O)N2CCOCC2)nnc1-c1ccco1 | 5 | 353* | -6 | -1
COc1ccc(Nc2cc(C)nc(NCc3ccccc3)n2)cc1 | 39 | 36 | -13 | 32
CCCc1nn(C)c(C(=O)Nc2cccc(Cl)c2)c1Cl | 16 | 196 | 15 | 28
COc1ccc(C(=O)N2CCCC(Nc3ccc(F)cc3)C2)c(OC)c1 (stereo unspecified) | 14 | -10 | 10 | 30*
